Key:
Assay in all cases: DAPPL (digital affinity profiling via proximity ligation, sequencing); 10 mM Tris-HCl pH 7.5, 50 mM NaCl, 1 mM DTT, 4% glycerol, room temperature, 30 min; GST-TFs on glutathione beads, 16-mer random dsDNA library, 0.1% formaldehyde crosslink after washing; high values mean tight binding
Conditions in all cases: protein: recombinant; tags: N-terminal GST; dsDNA, one strand shown
FLI1 = target: T1, FLI1 (Homo sapiens, UniProt Q01543 1-452)
T1 sequence: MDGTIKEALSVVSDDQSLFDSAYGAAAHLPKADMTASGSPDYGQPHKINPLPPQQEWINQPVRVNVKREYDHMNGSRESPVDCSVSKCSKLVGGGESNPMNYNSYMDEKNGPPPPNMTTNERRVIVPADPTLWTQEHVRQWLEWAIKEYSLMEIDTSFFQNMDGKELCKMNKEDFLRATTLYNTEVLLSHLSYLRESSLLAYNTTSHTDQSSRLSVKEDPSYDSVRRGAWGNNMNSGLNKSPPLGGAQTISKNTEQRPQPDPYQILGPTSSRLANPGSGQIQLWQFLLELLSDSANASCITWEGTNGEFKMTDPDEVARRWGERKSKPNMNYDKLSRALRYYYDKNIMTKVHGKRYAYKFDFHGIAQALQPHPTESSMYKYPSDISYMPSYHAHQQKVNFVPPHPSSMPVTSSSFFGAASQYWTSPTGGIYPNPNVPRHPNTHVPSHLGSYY
Procedure, shortened: (§1)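 Human transcription factors carrying a GST fusion were produced in yeast, bound to glutathione beads, tagged with DNA barcodes and pooled together with a tag-only sample. Each pool was held with 200 nmole of a random double-stranded 16-mer DNA library in Tris/NaCl/DTT/glycerol buffer for 30 min at room temperature, then washed, crosslinked in 0.1% formaldehyde, proximity-ligated with BsaI/T4 ligase (1 h, 37 °C), PCR-amplified and sequenced on an Illumina NextSeq500. Binding signal is the read frequency of each hexamer for a given factor divided by its frequency in the tag-only sample.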

ELK1 = target: T2, ELK1 (Homo sapiens, UniProt P19419 1-428)
T2 sequence: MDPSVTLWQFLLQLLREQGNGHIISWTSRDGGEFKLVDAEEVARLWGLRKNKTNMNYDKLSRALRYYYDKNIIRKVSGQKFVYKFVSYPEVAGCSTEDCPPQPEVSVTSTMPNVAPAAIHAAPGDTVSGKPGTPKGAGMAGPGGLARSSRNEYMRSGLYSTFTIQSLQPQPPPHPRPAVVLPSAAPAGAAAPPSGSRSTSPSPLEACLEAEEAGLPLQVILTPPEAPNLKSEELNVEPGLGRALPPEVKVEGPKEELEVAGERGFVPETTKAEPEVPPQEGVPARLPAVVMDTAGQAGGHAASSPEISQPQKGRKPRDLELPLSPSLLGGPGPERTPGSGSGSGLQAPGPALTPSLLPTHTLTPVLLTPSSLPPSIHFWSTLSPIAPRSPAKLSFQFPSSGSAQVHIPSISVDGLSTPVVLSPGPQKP
Procedure, shortened: as §1

GABPA = target: T3, GABPA (Homo sapiens, UniProt Q06546 1-454)
T3 sequence: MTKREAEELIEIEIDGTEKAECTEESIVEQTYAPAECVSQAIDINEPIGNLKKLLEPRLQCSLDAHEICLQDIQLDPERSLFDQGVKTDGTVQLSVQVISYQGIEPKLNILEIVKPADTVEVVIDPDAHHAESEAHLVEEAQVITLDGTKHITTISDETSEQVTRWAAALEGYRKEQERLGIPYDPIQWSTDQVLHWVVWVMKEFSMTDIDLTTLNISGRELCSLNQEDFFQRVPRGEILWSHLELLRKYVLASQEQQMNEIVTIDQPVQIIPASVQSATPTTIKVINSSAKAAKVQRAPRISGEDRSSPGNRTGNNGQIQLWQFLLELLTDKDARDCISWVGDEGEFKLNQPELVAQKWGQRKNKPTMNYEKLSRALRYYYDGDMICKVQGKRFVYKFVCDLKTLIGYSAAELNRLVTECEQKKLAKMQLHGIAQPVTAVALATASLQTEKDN
Procedure, shortened: as §1

ERG = target: T4, ERG (Homo sapiens, UniProt P11308 1-479)
T4 sequence: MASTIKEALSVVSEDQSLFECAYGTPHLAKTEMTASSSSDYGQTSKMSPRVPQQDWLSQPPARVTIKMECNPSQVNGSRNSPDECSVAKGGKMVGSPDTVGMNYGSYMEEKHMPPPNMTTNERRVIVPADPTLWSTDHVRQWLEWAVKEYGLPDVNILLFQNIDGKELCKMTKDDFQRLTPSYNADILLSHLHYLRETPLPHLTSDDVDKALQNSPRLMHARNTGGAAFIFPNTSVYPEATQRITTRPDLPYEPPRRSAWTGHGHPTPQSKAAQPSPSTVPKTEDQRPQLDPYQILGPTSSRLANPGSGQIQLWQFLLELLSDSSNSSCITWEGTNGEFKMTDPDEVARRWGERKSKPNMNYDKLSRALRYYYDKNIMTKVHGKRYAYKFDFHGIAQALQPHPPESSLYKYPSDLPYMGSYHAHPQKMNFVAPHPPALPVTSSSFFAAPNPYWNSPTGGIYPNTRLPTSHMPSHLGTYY
Procedure, shortened: as §1

ELF1 = ELF1 (Homo sapiens, UniProt P32519 1-619)
Procedure, shortened: as §1

EHF = target: T5, EHF (Homo sapiens, UniProt Q9NZC4 1-300)
T5 sequence: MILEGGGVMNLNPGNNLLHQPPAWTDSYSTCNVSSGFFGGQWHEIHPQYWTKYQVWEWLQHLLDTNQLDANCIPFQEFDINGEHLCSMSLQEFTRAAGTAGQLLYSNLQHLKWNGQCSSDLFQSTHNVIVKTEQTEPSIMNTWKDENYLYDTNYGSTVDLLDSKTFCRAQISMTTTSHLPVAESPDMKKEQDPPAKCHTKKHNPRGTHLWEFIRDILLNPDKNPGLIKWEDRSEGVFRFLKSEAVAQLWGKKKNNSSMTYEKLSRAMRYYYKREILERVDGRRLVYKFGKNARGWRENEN
Procedure, shortened: as §1

SPI1 = SPI1 (Homo sapiens, UniProt P17947 1-270)
Procedure, shortened: as §1

SPIB = SPIB (Homo sapiens, UniProt Q01892 1-262)
Procedure, shortened: as §1

ELK3 = target: T6, ELK3 (Homo sapiens, UniProt P41970 1-407)
T6 sequence: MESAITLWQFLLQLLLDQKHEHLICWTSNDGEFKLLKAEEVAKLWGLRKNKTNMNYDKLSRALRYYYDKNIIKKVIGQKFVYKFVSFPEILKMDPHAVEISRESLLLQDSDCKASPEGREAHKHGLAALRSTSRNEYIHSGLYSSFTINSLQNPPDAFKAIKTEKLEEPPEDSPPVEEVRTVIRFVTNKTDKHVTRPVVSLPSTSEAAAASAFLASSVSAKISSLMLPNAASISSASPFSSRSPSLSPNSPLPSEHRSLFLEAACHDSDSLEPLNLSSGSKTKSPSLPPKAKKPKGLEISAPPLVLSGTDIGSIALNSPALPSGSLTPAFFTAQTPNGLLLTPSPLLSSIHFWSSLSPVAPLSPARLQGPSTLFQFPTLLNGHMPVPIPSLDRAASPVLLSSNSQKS
Procedure, shortened: as §1

Chain of ELF1 (P32519 whole entry): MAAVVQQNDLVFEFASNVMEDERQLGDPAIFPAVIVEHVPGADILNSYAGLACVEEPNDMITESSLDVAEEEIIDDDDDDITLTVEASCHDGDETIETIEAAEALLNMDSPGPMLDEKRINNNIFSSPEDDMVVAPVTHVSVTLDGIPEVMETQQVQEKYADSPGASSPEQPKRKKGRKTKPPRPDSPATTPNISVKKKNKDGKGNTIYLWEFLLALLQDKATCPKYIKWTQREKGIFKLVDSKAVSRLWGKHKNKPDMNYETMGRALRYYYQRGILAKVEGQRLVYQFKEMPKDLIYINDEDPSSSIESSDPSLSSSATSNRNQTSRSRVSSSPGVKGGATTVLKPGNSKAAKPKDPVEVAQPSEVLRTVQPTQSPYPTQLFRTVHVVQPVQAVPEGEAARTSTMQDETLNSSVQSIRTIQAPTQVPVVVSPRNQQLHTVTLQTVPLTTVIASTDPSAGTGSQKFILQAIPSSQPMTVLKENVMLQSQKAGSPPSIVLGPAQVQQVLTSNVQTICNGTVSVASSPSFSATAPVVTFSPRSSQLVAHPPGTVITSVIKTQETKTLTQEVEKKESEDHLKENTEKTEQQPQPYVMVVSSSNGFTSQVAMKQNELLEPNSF
Chain of SPIB (Q01892 whole entry): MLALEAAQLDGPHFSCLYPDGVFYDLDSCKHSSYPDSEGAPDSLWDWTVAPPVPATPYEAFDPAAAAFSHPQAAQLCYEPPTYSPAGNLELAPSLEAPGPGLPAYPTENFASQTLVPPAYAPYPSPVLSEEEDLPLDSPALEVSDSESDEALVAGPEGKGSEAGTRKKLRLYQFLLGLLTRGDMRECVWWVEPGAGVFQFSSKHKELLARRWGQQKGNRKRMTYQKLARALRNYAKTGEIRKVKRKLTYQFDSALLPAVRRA

| Sequence | binding signal (FLI1) | binding signal (ELK1) | binding signal (GABPA) | binding signal (ERG) | binding signal (ELF1) | binding signal (EHF) | binding signal (SPI1) | binding signal (SPIB) | binding signal (ELK3) |
| --- | --- | --- | --- | --- | --- | --- | --- | --- | --- |
| TAGATG | 1.28 fold enrichment (6-mer frequency, TF over GST control) | 1.29 fold enrichment (6-mer frequency, TF over GST control) | 1.27 fold enrichment (6-mer frequency, TF over GST control) | 1.27 fold enrichment (6-mer frequency, TF over GST control) | 1.29 fold enrichment (6-mer frequency, TF over GST control) | 1.26 fold enrichment (6-mer frequency, TF over GST control) | 1.3 fold enrichment (6-mer frequency, TF over GST control) | 1.24 fold enrichment (6-mer frequency, TF over GST control) | 1.31 fold enrichment (6-mer frequency, TF over GST control) |
| ACTATA | 1.37 fold enrichment (6-mer frequency, TF over GST control) | 1.28 fold enrichment (6-mer frequency, TF over GST control) | 1.33 fold enrichment (6-mer frequency, TF over GST control) | 1.31 fold enrichment (6-mer frequency, TF over GST control) | 1.33 fold enrichment (6-mer frequency, TF over GST control) | 1.29 fold enrichment (6-mer frequency, TF over GST control) | 1.43 fold enrichment (6-mer frequency, TF over GST control) | 1.28 fold enrichment (6-mer frequency, TF over GST control) | 1.29 fold enrichment (6-mer frequency, TF over GST control) |
| ATTTAT | 1.41 fold enrichment (6-mer frequency, TF over GST control) | 1.48 fold enrichment (6-mer frequency, TF over GST control) | 1.35 fold enrichment (6-mer frequency, TF over GST control) | 1.33 fold enrichment (6-mer frequency, TF over GST control) | 1.32 fold enrichment (6-mer frequency, TF over GST control) | 1.45 fold enrichment (6-mer frequency, TF over GST control) | 1.43 fold enrichment (6-mer frequency, TF over GST control) | 1.46 fold enrichment (6-mer frequency, TF over GST control) | 1.49 fold enrichment (6-mer frequency, TF over GST control) |
| CCTATG | 1.14 fold enrichment (6-mer frequency, TF over GST control) | 1.31 fold enrichment (6-mer frequency, TF over GST control) | 1.31 fold enrichment (6-mer frequency, TF over GST control) | 1.14 fold enrichment (6-mer frequency, TF over GST control) | 1.27 fold enrichment (6-mer frequency, TF over GST control) | 1.14 fold enrichment (6-mer frequency, TF over GST control) | 1.21 fold enrichment (6-mer frequency, TF over GST control) | 1.19 fold enrichment (6-mer frequency, TF over GST control) | 1.18 fold enrichment (6-mer frequency, TF over GST control) |
| CTGTAC | 1.28 fold enrichment (6-mer frequency, TF over GST control) | 1.31 fold enrichment (6-mer frequency, TF over GST control) | 1.23 fold enrichment (6-mer frequency, TF over GST control) | 1.39 fold enrichment (6-mer frequency, TF over GST control) | 1.38 fold enrichment (6-mer frequency, TF over GST control) | 1.33 fold enrichment (6-mer frequency, TF over GST control) | 1.4 fold enrichment (6-mer frequency, TF over GST control) | 1.3 fold enrichment (6-mer frequency, TF over GST control) | 1.24 fold enrichment (6-mer frequency, TF over GST control) |
| TTCTGG | 1.36 fold enrichment (6-mer frequency, TF over GST control) | 1.16 fold enrichment (6-mer frequency, TF over GST control) | 1.32 fold enrichment (6-mer frequency, TF over GST control) | 1.31 fold enrichment (6-mer frequency, TF over GST control) | 1.14 fold enrichment (6-mer frequency, TF over GST control) | 1.2 fold enrichment (6-mer frequency, TF over GST control) | 1.24 fold enrichment (6-mer frequency, TF over GST control) | 1.18 fold enrichment (6-mer frequency, TF over GST control) | 1.48 fold enrichment (6-mer frequency, TF over GST control) |
| AGGTCT | 1.31 fold enrichment (6-mer frequency, TF over GST control) | 1.17 fold enrichment (6-mer frequency, TF over GST control) | 1.16 fold enrichment (6-mer frequency, TF over GST control) | 1.15 fold enrichment (6-mer frequency, TF over GST control) | 1.22 fold enrichment (6-mer frequency, TF over GST control) | 1.19 fold enrichment (6-mer frequency, TF over GST control) | 1.11 fold enrichment (6-mer frequency, TF over GST control) | 1.22 fold enrichment (6-mer frequency, TF over GST control) | 1.3 fold enrichment (6-mer frequency, TF over GST control) |

Reference: PMC7862700, “An all-to-all approach to the identification of sequence-specific readers for epigenetic DNA modifications on cytosine”
